The supplement of paper PMC10681739

Target: T1, ETS1 (UniProt P14921)
T1 sequence: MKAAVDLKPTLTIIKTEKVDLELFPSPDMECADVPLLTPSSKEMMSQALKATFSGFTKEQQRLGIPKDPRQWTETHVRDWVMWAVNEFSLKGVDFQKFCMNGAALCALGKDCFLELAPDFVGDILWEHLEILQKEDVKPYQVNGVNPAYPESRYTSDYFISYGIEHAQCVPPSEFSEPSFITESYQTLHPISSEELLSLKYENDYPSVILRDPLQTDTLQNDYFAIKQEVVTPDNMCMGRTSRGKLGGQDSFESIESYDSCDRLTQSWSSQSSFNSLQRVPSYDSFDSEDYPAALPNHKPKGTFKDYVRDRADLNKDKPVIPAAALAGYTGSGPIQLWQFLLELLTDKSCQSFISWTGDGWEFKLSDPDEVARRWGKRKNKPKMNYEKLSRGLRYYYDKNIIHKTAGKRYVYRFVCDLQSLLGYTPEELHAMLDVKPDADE
Assay: ETS1 binding intensity (PBM fluorescence) in presence of RUNX1, normalised to ETS1-only experiment (arbitrary fluorescence units); higher = stronger binding
Settings: ETS1 concentration 1 nM; RUNX1 concentration 25 nM
Protocol: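 Cooperative genomic-context PBM: 36-bp genomic probes with neighbouring ETS1 and RUNX1 sites, double-stranded on Agilent 4x180k arrays. Full-length recombinant human ETS1 (1 nM) was incubated alone or with RUNX1 (25 nM) and detected with anti-ETS1 antibody plus Alexa488 secondary. Value is the median fluorescence intensity over 4 replicate spots; the ETS1+RUNX1 data were normalised to the ETS1-only data using probes without RUNX1 sites. The 36-bp variable region sits on the array probe with constant linker/primer flanks that are not printed.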

Q: Which ETS1 binding intensity does the source give for GAGTGGGGGTGGGGAGGAAGCCACAGGGCCGGGCTG here?
A: 771

Q: How did the ETS1 binding intensity turn out when TCTCTTCTCCCCATCCGCCCGAGACCACAGCCACTC was run?
A: 507

Q: How did the ETS1 binding intensity turn out when CCCTCATCTTCCTGCTTCAGGCAGCTGTGGTTTACC was run?
A: 1550

Q: Which ETS1 binding intensity does the source give for ATTCCTAGAGAGGAAATGCGGGCTCAGGGTGTCGGC here?
A: 1560

Q: For GGCGGGACTTCCGGCGTCTCCCCTCGGCGGTTGCTT, which ETS1 binding intensity is on record?
A: 2700

Q: GGGGGCGGAAGTTTCGGTGCATTGTGGGTTCTCCTG was tested. Which ETS1 binding intensity did it give?
A: 1980

Q: How did the ETS1 binding intensity turn out when CCCACCCGGAAATGAGCCAACAGTGGTTTCGCCCCG was run?
A: 2010

Q: How did the ETS1 binding intensity turn out when GTTCCTTTGAAAGCAGGATGTGGTTTGCCCCAGCTT was run?
A: 29200

Q: GTAAACTAGCTCTTCCGGTCTGTGGCCCTCACAGGA was tested. Which ETS1 binding intensity did it give?
A: 3250

Q: Which ETS1 binding intensity does the source give for GCACCACCGGAAGTAGGGCTCAACCACCGCTCATTT here?
A: 13400

Q: Which ETS1 binding intensity does the source give for GACAGGATACAAGAATTCCGCGGACTGCCGCAGTCG here?
A: 649

Q: For AGCTGCGGAGCATCCGCTGCGGTCCTCGCCGAGACC, which ETS1 binding intensity is on record?
A: 453

Q: With AATCCCGGAAACGCGGATTCAGCGGAGCGCGGTGAC as the sequence, how does the ETS1 binding intensity read?
A: 1500

Q: GTGGGTAGGGAGGAAGCTGTGAAACCACCTCCCCTC was tested. Which ETS1 binding intensity did it give?
A: 882

Q: GACACGTCTTTGGAAGGATGTGGTTGCCGTGGGTTT was tested. Which ETS1 binding intensity did it give?
A: 5580

Q: TTACGACACTTCCGGCGACGCCCCGCAGCCTTCACC was tested. Which ETS1 binding intensity did it give?
A: 2740

Q: Which ETS1 binding intensity does the source give for GCGGGCAGGATCTTCCTGTGGTTTGCCTTGCCCACT here?
A: 653

Q: CTTCCTTCCCTTCCTTCTGCTCCCTCCCACAGCCGC was tested. Which ETS1 binding intensity did it give?
A: 436

Q: TGCATGTGCAGCAGAGGAAACCACAAGTTATTCCCT was tested. Which ETS1 binding intensity did it give?
A: 1560

Q: How did the ETS1 binding intensity turn out when ACGGACAGAATTTCCTCCCCCGTCACCACAGCGACC was run?
A: 728

Q: With CCCAGGGCAGGAAGGGCCAAACCGCTACTGCCACTG as the sequence, how does the ETS1 binding intensity read?
A: 2080

Q: Which ETS1 binding intensity does the source give for ACCGGAAGGGCGGGGGCGTGGCGAGGTACCGCAGAC here?
A: 2850

Q: How did the ETS1 binding intensity turn out when CCTCGCCCCCTTCCGCACCCACCCCACCGCGCTCCG was run?
A: 786

Q: For CCGGGACAGGAAGAGGCTGGGGACCGCGGCGAAGGT, which ETS1 binding intensity is on record?
A: 1550

Q: With CTGTGAGGCGGAAGTGGCGGGCTCTGTGGGCGCAAG as the sequence, how does the ETS1 binding intensity read?
A: 8270

Q: GAAAGACAGGATGTGGGATAGATCTCAACCACCTTT was tested. Which ETS1 binding intensity did it give?
A: 4970

Q: Which ETS1 binding intensity does the source give for TGACTAAGACCGGAAGAAACCACAAAAACACAAAAA here?
A: 6730

Q: With GATCTGTGCTCAGGATGTGGTGAGAGAATAAGGAAG as the sequence, how does the ETS1 binding intensity read?
A: 2870

Q: Which ETS1 binding intensity does the source give for CTCTTCCAGGAAGCCTTCCCTGACCACTGCTTGCTC here?
A: 505

Q: How did the ETS1 binding intensity turn out when AAGACAACATCCTGCCGGCACAGCCTGCGGGTTACT was run?
A: 1480

Q: For GTTGGGCTTTGAGGATGTGGGTTCTAGAAGTTTACA, which ETS1 binding intensity is on record?
A: 2120

Q: Which ETS1 binding intensity does the source give for CTACTTTCCGGTCAACGCGGCCTGCGGTACCACCTC here?
A: 720

Q: For TGCCGTTTCCGGGTCACCCAGGCAGCTTGTGGCGGC, which ETS1 binding intensity is on record?
A: 478

Q: With TGCGCCGCTTCCGCTGCCCGAGGAAGAGCCGCAGTC as the sequence, how does the ETS1 binding intensity read?
A: 1230

Q: GAGGGGAGGATGTCTGAGCTTTTAATTGTGGTTTCA was tested. Which ETS1 binding intensity did it give?
A: 1050

Q: How did the ETS1 binding intensity turn out when AGACCCGGATATGCGCCGGGGACCCCCAGACCGCGC was run?
A: 697

Q: For GCACGCCATCGAGGAAGTGGGTTTACTGTGTATTTC, which ETS1 binding intensity is on record?
A: 1110

Q: For CCCCTTCATCCGCCTCTCTCTCACCGCGCCGCTCCC, which ETS1 binding intensity is on record?
A: 330

Q: Which ETS1 binding intensity does the source give for CCTGTTCCGGGCTCCGTACACCCAGGCCCGCAGCTG here?
A: 494

Q: CCGGGCCTCCAGACGGAACTGTGGGCGAGGGGAGGG was tested. Which ETS1 binding intensity did it give?
A: 404
